# Data taken from PubChem BioAssay (NCI).
# The panel holds about 83,000 compounds, 20% with a hit somewhere; the sample as a whole holds those more often.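 For each line, cells grew in 96-well plates with the test compound present at a single concentration for 48 hours.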 The source made the active and inactive calls. How the source made its calls: active means growth percent below 10; inactive means the rest.
# Test system: HL-60(TB) leukemia
# Test: NCI-60 one-dose screen, 48 h (100 = growth as untreated, 0 = no growth, -100 = all killed)
# Settings: 10 µM unless noted
row,SMILES,growth
1,COc1ccc2c(c1)C(=O)/C(=C/c1cccc(OCC(=O)c3ccccc3)c1)CC2,46.5% (inactive)
2,CCC1CCc2nc3sc(C(=O)Nc4ccccc4F)c(N)c3cc2C1 (stereo not given),21.5% (inactive)
3,O=C1/C(=C/c2ccccc2F)CNC/C1=C\c1ccccc1F,-42.9% (active)
4,O=C1OCC2=C1C(c1cccc(C(F)(F)F)c1)c1cc3c(cc1N2CCO)OCCO3 (stereo not given),-29.5% (active)
5,COc1cc(OC)c2cc(C(=O)c3ccc(C#N)cc3)c(=O)oc2c1,97.4% (inactive)
6,COc1ccc2c(c1)C(CC(=O)NN)CCC2 (stereo not given),113% (inactive)
7,CCCCCCCCNc1cccc2c1C(=O)c1ccccc1C2=O,73% (inactive)
8,O=C(O)c1ccccc1Oc1cc(-c2ccco2)nc(OCCBr)n1,100% (inactive)
9,O=C(COc1ccc(/C=C2\Cc3ccc(Cl)cc3C2=O)cc1)Nc1nc2ccccc2s1,117% (inactive)
10,COc1ccc(-c2cn[nH]c2-c2cc(OC)c3c(c2)OCO3)cc1,-29% (active)
11,N#CC1=C(N2CCOCC2)NC2c3ccccc3Sc3ccccc3N2C1=N (stereo not given),89.8% (inactive)
12,COc1ccc2nc3cc(Cl)ccc3c(NC(=O)CSc3ccc(Cl)cc3)c2c1,-50.7% (active)
13,O=C1/C(=C\c2ccc[nH]2)c2ccccc2N1c1ccccc1,94.4% (inactive)
14,CCCCNC(=O)c1ccc2c(c1)nc(-c1ccccc1)n2C1CCCCC1,115% (inactive)
15,COc1cc(Cl)cc(-c2nn(-c3cccc(NC(=O)c4ccc(N5CCOCC5)c(C(F)(F)F)c4)c3)cc2-c2ccncc2)c1,2.73% (active)
16,c1ccc(CSc2nnc3c4c5c(sc4nc(-c4cccnc4)n23)CCCCCC5)cc1,4% (active)
17,C/C(=C(/c1ccccc1)c1ccc(N2C(=O)c3cccc4c(N5CCN(C)CC5)ccc(c34)C2=O)cc1)c1ccccc1,99.3% (inactive)
18,Cc1cc(O)c(C(C)(C)C)cc1Sc1cc(C(C)(C)C)c(O)cc1C,-20.9% (active)
19,COc1ccc(/C=C2\Oc3cc(C)c(Cl)cc3C2=O)cc1OC,100% (inactive)
20,Nc1cc(-c2ccc(Cl)cc2)nn1-c1nnc(/C=C/c2ccco2)c(=O)[nH]1,52.2% (inactive)

row,SMILES,growth
1,COc1ccc(C2CC(=O)c3c(O)c(OC)c(OC)c(OC)c3O2)c(O)c1 (stereo not given),2.26% (active)
2,CC(C)C[C@H](NC(=O)Cn1ccc(Nc2ccccc2)cc1=O)B(O)O,2.13% (active)
3,CCOC(=O)c1cnc2c(N=Nc3ccc(OC)cc3)c(N)nn2c1N,96.2% (inactive)
4,CCN(CC)CCC(CNc1ccnc2cc(Cl)ccc12)c1ccc(O)cc1 (stereo not given),-1.95% (active)
5,Cc1cccnc1NC1OC(=O)c2ccccc21 (stereo not given),100% (inactive)
6,CCOC(=O)c1c(C)c2c(n1Cc1ccccc1)CSCC2=O,13.3% [100 µM] (inactive)
7,CC(C)(c1ccc(OCC(O)CNCc2ccco2)cc1)c1ccc(OCC(O)CNCc2ccco2)cc1 (stereo not given),63.9% (inactive)
8,Cc1ccc(C(=O)N2C/C(=C/c3ccc(F)cc3)C(=O)/C(=C/c3ccc(F)cc3)C2)cc1,81.6% (inactive)
9,CC(=O)c1c[nH]c2ccccc12,114% (inactive)
10,CCCCN1CCN(c2ccc3nc(-c4ccc5nc(-c6ccc(OC)c(OC)c6)[nH]c5c4)[nH]c3c2)CC1,-25.1% (active)
11,O=C(CSc1oc(-c2ccccc2)nc1S(=O)(=O)c1ccccc1)Nc1ccc(F)cc1,63.5% (inactive)
12,COc1cc(C2=NN(C(C)=O)C(c3ccc(OC(C)=O)cc3OC(C)=O)O2)c(OC(C)=O)c2ccccc12 (stereo not given),-17.9% (active)
13,c1cnc2ccc3ncccc3c2c1,98.9% (inactive)
14,CC1=CC(=O)C(C(C)C)=CC1=Nc1cc(Br)c(O)c(Br)c1,-9.85% (active)
15,C=C1CC[C@@H]2C(C)(C)[C@H](O)CC[C@@]2(C)[C@@H]1COc1ccc2ccc(=O)oc2c1,46.4% (inactive)
16,C[n+]1cccc(NC(=O)c2ccc3ccc4ccc(C(=O)Nc5ccc[n+](C)c5)nc4c3n2)c1,61.4% (inactive)
17,COc1ccc(-c2c(C(=O)NS(C)(=O)=O)n(Cc3cccc(C(F)(F)F)c3)c3ccccc23)cc1,102% (inactive)
18,COc1ccc(-c2ccc3cc(C(=O)Nc4ccc(O)c(C(=O)/C=C/c5cc(OC)c(OC)c(OC)c5)c4)ccc3c2)cc1,95.5% (inactive)
19,COc1cccc(-c2nn(-c3ccccc3)cc2-c2ccnc(NCCNS(=O)(=O)c3ccccc3)c2)c1,8.92% (active)
20,Cc1nccc2c3ccc(OCc4cn(-c5ccc(Cl)cc5)nn4)cc3n(CCCc3ccccc3)c12,-64.9% (active)
